Active and inactive are the calls of the source. How the source made its calls: active means hit-call score of the fitted dose curve at least 0.9, where 1 is the maximum; inactive means score below 0.9.
Assays:
[1] = read-out: TIMP metallopeptidase inhibitor 2 (TIMP2), TIMP2 (gene 7077); assay: BSK_KF3CT_TIMP2: BioMAP Diversity Plus: KF3CT Assay for TIMP metallopeptidase inhibitor 2 (TIMP2) Biomarker Activity (AID 2283071); conditions: primary human keratinocytes with fibroblasts; actives raise or lower the signal
Method in brief: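 Measurements come from ELISA detection of TIMP-2 at 24 hours in a dosed human keratinocyte and foreskin fibroblast co-culture. DMSO serves as negative control and baseline.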

[2] = read-out: Transforming growth factor beta 1 (TGFb1), TGFB1 (gene 7040); assay: BSK_KF3CT_TGFb1: BioMAP Diversity Plus: KF3CT Assay for Transforming growth factor beta 1 (TGFb1) Biomarker Activity (AID 2283072); conditions: primary human keratinocytes with fibroblasts; actives raise or lower the signal
Method in brief: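 TGF-b1 ELISA on a 24 h dosed co-culture of human keratinocytes and foreskin fibroblasts; cytotoxicity tracked in parallel cultures by SRB staining.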

[3] = read-out: Matrix Metallopeptidase 9 (MMP9), MMP9 (gene 4318); assay: BSK_KF3CT_MMP9: BioMAP Diversity Plus: KF3CT Assay for Matrix Metallopeptidase 9 (MMP9) Biomarker Activity (AID 2283074); conditions: primary human keratinocytes with fibroblasts; actives raise or lower the signal;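 on AC50: MMP9 protein level quantified by ELISA in the co-culture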
Method in brief: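 MMP-9 quantified by ELISA after 24 h chemical treatment of primary human skin keratinocyte/fibroblast co-cultures; gain or loss fitted against DMSO, with parallel SRB staining (0.1% SRB, 560 nm) for overt cytotoxicity.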

[4] = read-out: urokinase plasminogen activator (uPA), PLAU (gene 5328); assay: BSK_KF3CT_uPA: BioMAP Diversity Plus: KF3CT Assay for urokinase plasminogen activator (uPA) Biomarker Activity (AID 2283075); conditions: primary human keratinocytes with fibroblasts; actives raise or lower the signal
Method in brief: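 ELISA read-out of uPA 24 h after dosing human skin keratinocytes co-cultured with foreskin fibroblasts. Signal change fitted both ways relative to DMSO; sulforhodamine B on parallel cultures marks overt cytotoxicity.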

CD40, CD40 (gene 958) [5] = assay: BSK_LPS_CD40: BioMAP Diversity Plus: LPS Assay for CD40 Biomarker Activity (AID 2283076); conditions: primary human HUVEC with PBMC; actives raise or lower the signal
Method in brief: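 ELISA readout of CD40 in HUVEC/PBMC co-culture (BSK_LPS system), 24 h post-dosing; bidirectional curve fit, DMSO baseline; parallel SRB total-protein staining for cytotoxicity.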

[6] = read-out: E-selectin (Homo sapiens) (UniProt P16581); assay: BSK_LPS_Eselectin: BioMAP Diversity Plus: LPS Assay for Eselectin Biomarker Activity (AID 2283077); conditions: primary human HUVEC with PBMC; actives raise or lower the signal
Method in brief: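 ELISA readout of E-selectin, 24 h post-dose, HUVEC + PBMC co-culture (LPS system). Gain or loss of signal vs DMSO baseline, bidirectional fit.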

[7] = read-out: Interleukin-8 (IL8), CXCL8 (gene 3576); assay: BSK_LPS_IL8: BioMAP Diversity Plus: LPS Assay for Interleukin-8 (IL8) Biomarker Activity (AID 2283078); conditions: primary human HUVEC with PBMC; actives raise or lower the signal
Method in brief: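 HUVEC + PBMC co-culture, LPS-activated; test chemicals dosed, IL-8 read by ELISA at 24 h. Bidirectional curve fit vs DMSO baseline (gain or loss of signal).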

[8] = BSK_LPS_SRB: Viability Assessment in the BioMAP Diversity Plus: LPS Assay (AID 2283079); conditions: primary human HUVEC with PBMC;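 further: total protein by sulforhodamine B absorbance as a cytotoxicity measure; measured one day after compound addition; fitted in both directions against DMSO so loss or gain of signal counts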
Method in brief: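 HUVEC + PBMC co-culture, LPS-stimulated; compound 24 h. 10% TCA fix, 0.1% SRB stain, A560. Bidirectional fit vs DMSO.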

[9] = read-out: Interleukin-1 alpha (IL1a), IL1A (gene 3552); assay: BSK_LPS_IL1a: BioMAP Diversity Plus: LPS Assay for Interleukin-1 alpha (IL1a) Biomarker Activity (AID 2283080); conditions: primary human HUVEC with PBMC; actives raise or lower the signal
Method in brief: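 HUVEC/PBMC co-culture, LPS system; 24 h after dosing; IL-1a by ELISA; gain or loss of signal fitted bidirectionally vs DMSO baseline.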

[10] = read-out: Monocyte Chemoattractant Protein-1 (MCP1), CCL2 (gene 6347); assay: BSK_LPS_MCP1: BioMAP Diversity Plus: LPS Assay for Monocyte Chemoattractant Protein-1 (MCP1) Biomarker Activity (AID 2283081); conditions: primary human HUVEC with PBMC; actives raise or lower the signal
Method in brief: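 ELISA read-out of MCP-1 after 24 h chemical dosing of a human umbilical vein endothelial cell/peripheral blood mononuclear cell co-culture stimulated with LPS. Gain or loss of signal fitted relative to DMSO controls.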

[11] = BSK_LPS_PGE2: BioMAP Diversity Plus: LPS Assay for Prostaglandin E2 (PGE2) Biomarker Activity (AID 2283082); conditions: primary human HUVEC with PBMC; actives raise or lower the signal;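 on AC50: secreted prostaglandin E2 measured by ELISA in LPS-stimulated co-culture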
Method in brief: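 Primary human endothelial cells and blood mononuclear cells, co-cultured with LPS, receive test chemical; PGE2 ELISA follows at 24 h, with SRB-stained parallel cultures flagging cytotoxicity.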

[12] = read-out: Macrophage colony-stimulating factor (MCSF), CSF1 (gene 1435); assay: BSK_LPS_MCSF: BioMAP Diversity Plus: LPS Assay for Macrophage colony-stimulating factor (MCSF) Biomarker Activity (AID 2283083); conditions: primary human HUVEC with PBMC; actives raise or lower the signal
Method in brief: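 HUVEC + PBMC co-culture (human primary), 24 h post-dose; M-CSF by ELISA; gain/loss of signal fitted bidirectionally vs DMSO baseline.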

[13] = read-out: Tissue Factor, F3 (gene 2152); assay: BSK_LPS_TissueFactor: BioMAP Diversity Plus: LPS Assay for Tissue Factor Biomarker Activity (AID 2283084); conditions: primary human HUVEC with PBMC; actives raise or lower the signal
Method in brief: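 HUVEC/PBMC co-culture, LPS-activated; CD142 ELISA read 24 h post-dose; bidirectional curve fit vs DMSO negative control.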

[14] = read-out: Tumor necrosis factor (Homo sapiens) (UniProt P01375); assay: BSK_LPS_TNFa: BioMAP Diversity Plus: LPS Assay for Tumour Necrosis Factor alpha (TNFa) Biomarker Activity (AID 2283085); conditions: primary human HUVEC with PBMC; actives raise or lower the signal;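 on AC50: TNFa protein level quantified by ELISA in the co-culture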
Method in brief: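 ELISA-based TNFa endpoint in a human endothelial–PBMC co-culture sampled 24 h post-exposure. Curves were fitted in both directions using DMSO as baseline of activity.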

[15] = read-out: Vascular cell adhesion molecule 1 (VCAM1), VCAM1 (gene 7412); assay: BSK_LPS_VCAM1: BioMAP Diversity Plus: LPS Assay for Vascular cell adhesion molecule 1 (VCAM1) Biomarker Activity (AID 2283086); conditions: primary human HUVEC with PBMC; actives raise or lower the signal
Method in brief: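 Measured by ELISA: VCAM-1 in LPS-activated HUVEC/PBMC co-cultures 24 h after treatment. Values reflect bidirectional fitting with DMSO as baseline.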

CD38, CD38 (gene 952) = assay: BSK_SAg_CD38: BioMAP Diversity Plus: SAg Assay for CD38 Biomarker Activity (AID 2283087); conditions: primary human HUVEC with PBMC; actives raise or lower the signal
Method in brief: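 Measures CD38 on a human endothelial/PBMC co-culture driven by SEB and TSST-1, 24 h after compound exposure, using ELISA with fluorescence detection; DMSO defines baseline for bidirectional curve fitting.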

CD40, CD40 (gene 958) [16] = assay: BSK_SAg_CD40: BioMAP Diversity Plus: SAg Assay for CD40 Biomarker Activity (AID 2283088); conditions: primary human HUVEC with PBMC; actives raise or lower the signal
Method in brief: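 HUVEC/PBMC co-culture, 24 h post-dose; CD40 by ELISA, fluorescence intensity; bidirectional fit vs DMSO negative control.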

CD69, CD69 (gene 969) = assay: BSK_SAg_CD69: BioMAP Diversity Plus: SAg Assay for CD69 Biomarker Activity (AID 2283089); conditions: primary human HUVEC with PBMC; actives raise or lower the signal;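 on AC50: cell surface CD69 protein quantified by ELISA with fluorescence detection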
Method in brief: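 HUVEC co-cultured with PBMC were dosed with chemical, and CD69 was measured by ELISA with fluorescence read-out 24 h later. Bidirectional curve fitting used DMSO as negative control and activity baseline.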

[17] = read-out: Monocyte Chemoattractant Protein-1 (MCP1), CCL2 (gene 6347); assay: BSK_SAg_MCP1: BioMAP Diversity Plus: SAg Assay for Monocyte Chemoattractant Protein-1 (MCP1) Biomarker Activity (AID 2283090); conditions: primary human HUVEC with PBMC; actives raise or lower the signal
Method in brief: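 Values derive from bidirectional fitting of ELISA-measured MCP1 against DMSO controls. Readings were taken 24 h after dosing human vascular endothelial cells co-cultured with peripheral blood mononuclear cells under superantigen stimulation.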

[18] = read-out: C-C motif chemokine 2 (Homo sapiens) (UniProt P13500); assay: BSK_KF3CT_MCP1: BioMAP Diversity Plus: KF3CT Assay for Monocyte Chemoattractant Protein 1 (MCP1/CCL2) Biomarker Activity (AID 2283073); conditions: primary human keratinocytes with fibroblasts; actives raise or lower the signal
Method in brief: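 KF3CT skin co-culture (keratinocytes/foreskin fibroblasts), 24 h post-dose; MCP-1 by ELISA; gain/loss of signal fit bidirectionally vs DMSO baseline.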

Measured: AC50

Chain of E-selectin (Homo sapiens) (P16581 whole entry, looked up): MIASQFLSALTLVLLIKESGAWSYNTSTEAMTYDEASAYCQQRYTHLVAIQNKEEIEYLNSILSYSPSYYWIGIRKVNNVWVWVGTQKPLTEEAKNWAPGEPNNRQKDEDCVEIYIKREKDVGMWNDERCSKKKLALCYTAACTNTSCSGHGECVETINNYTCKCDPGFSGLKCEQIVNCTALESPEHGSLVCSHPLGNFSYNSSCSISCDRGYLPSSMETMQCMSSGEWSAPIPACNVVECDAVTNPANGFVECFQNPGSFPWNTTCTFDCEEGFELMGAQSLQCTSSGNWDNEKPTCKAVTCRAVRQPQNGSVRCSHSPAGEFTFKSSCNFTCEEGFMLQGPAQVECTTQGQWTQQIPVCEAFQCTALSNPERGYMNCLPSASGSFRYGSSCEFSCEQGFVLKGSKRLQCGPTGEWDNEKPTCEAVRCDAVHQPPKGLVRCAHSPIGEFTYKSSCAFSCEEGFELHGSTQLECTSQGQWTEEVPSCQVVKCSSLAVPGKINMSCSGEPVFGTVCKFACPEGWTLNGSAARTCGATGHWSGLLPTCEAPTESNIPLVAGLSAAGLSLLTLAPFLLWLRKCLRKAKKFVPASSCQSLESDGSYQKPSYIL
Chain of Tumor necrosis factor (Homo sapiens) (P01375 whole entry, looked up): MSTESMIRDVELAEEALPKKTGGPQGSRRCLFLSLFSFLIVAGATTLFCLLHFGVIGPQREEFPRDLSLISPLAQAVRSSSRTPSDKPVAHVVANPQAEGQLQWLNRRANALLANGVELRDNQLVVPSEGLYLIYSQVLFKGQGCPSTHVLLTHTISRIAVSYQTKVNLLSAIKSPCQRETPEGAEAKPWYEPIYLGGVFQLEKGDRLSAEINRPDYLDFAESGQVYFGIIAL

Cc1ccc(N)cc1
not listed: [18]
inactive: all other assays above

Nc1cc(Cl)cc(C(=O)O)c1Cl
not listed: [3] | [13] | [18]
inactive: all other assays above

Cc1ccc(N)c(N)c1
active: [3] 9.74 µM | [11] 20 µM | [12] 11.5 µM | [15] 9.77 µM | CD40, CD40 (gene 958) [16] 7.11 µM
not listed: [13] | [18]
inactive: all other assays above

CCN(CC)CCO
not listed: [13] | [18]
inactive: all other assays above

COC(=O)Nc1nc2ccccc2[nH]1
active: [8] 10.5 µM | [12] 7.04 µM | [15] 11.3 µM
not listed: [1] | [13]
inactive: all other assays above

CCOC(=O)[C@]1(c2ccccc2)Oc2ccccc2[C@@H]1N
active: [3] 31 µM | CD40, CD40 (gene 958) [5] 32.9 µM | [7] 36.1 µM | CD38, CD38 (gene 952) 36.2 µM
not listed: [13] | [17] | [18]
inactive: all other assays above

CCCCCOC(=O)c1ccccc1C(=O)OCCCCC
inactive: [2] | [18] | [3] | [4] | [9] | [10]
active: CD40, CD40 (gene 958) [5] 20 µM | [6] 31.7 µM | [7] 20 µM | [11] 17.7 µM | [12] 26.5 µM | [14] 20 µM | [15] 20 µM | CD38, CD38 (gene 952) 31.6 µM | CD40, CD40 (gene 958) [16] 24.8 µM | CD69, CD69 (gene 969) 20 µM
